We go through 101 compounds from PubChem BioAssay AID1578 (Sanford-Burnham Center for Chemical Genomics, 2009).

The campaign covered roughly 290,000 compounds. About 3,000 (1%) were called active. The full list was thinned out, with actives kept by preference. Unmarked numbers belong to inactive results. Rule as the data show it: active = inhibition mostly above about 36% (no sharp cut-off); inactive = mostly below about 34%.

This experiment in a line: NOD1 signaling inhibitors, primary screen, cell-based, luminescence, uHTS (AID 1578).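 Also: HEK-293T reporter cells stimulated with the NOD1 agonist gamma-tri-DAP.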 Conditions: NOD1-driven NF-kB luciferase reporter cells, at 4 µM, hits give high values. Background: In a reporter assay the amount or activity of a reporter protein is the signal.
Usually inhibition stands for the drop in the measured response relative to a control, in per cent. As to `Cc1ccc2c(c1)N(CC(=O)NC1CCCC1)C(=O)CO2`, the inhibition is -27.1%. For the compound `COC(CN(C(=O)CCl)C(C(=O)NC1CCCCC1)c1ccc(C)cc1)OC` (stereo unspecified), the inhibition is 68.9%. Then `O=C(NNC1=Nc2cccc3cccc1c23)c1ccc(Br)cc1`, with 85.4% (active); and `Cc1cccc(NS(=O)(=O)c2ccc(NC(=O)N3CCCCC3)cc2)c1`, with 22.5%.

`Cc1nonc1NC(=O)CSc1ccccn1`: the inhibition was 4%. `CC(=O)c1cc2c(cc1NC(=O)CCC1CCCC1)OCO2`: the inhibition is 71.2% (active).

Turning to `Cc1cc(S(=O)(=O)Nc2ccc3c(c2)n(C)c(=O)n3C)ccc1F`, the inhibition is 0.4%. As for `Cc1csc(NC(=O)CSc2nnc3ncccn23)n1`, the figure is -6.2%. As for `CC1CN(C(=O)CCC(=O)NCCCN2C(C)CCCC2C)c2ccccc2O1` (stereo unspecified), the figure is 26.4%; as for `O=c1c2ccccc2nc2n1CCS2`, -2.5%. As for `C=C(C(=O)O)C1CCC2(C)CCCC(C)(O)C2C1` (stereo unspecified), the figure is -0.6%; as for `CCCn1c(=S)[nH]c2ccccc2c1=O`, -14.5%; as for `Cc1nc2ccccc2nc1CSc1nnc(N)s1`, -18%. `COc1ccc(N(CC(=O)Nc2ccc3c(c2)OCCO3)S(C)(=O)=O)c(OC)c1`: the inhibition was -7.6%. As for `O=C(/C=C/NCc1cccnc1)C(F)(F)C(F)(F)F`, the figure is -53%. For the compound `O=C(CNS(=O)(=O)c1ccc(Br)cc1)Nc1ccc2c(c1)OCCO2`, the inhibition was -27.7%. Then `O=C(N/N=C/C(Br)=C/c1ccccc1)c1cccnc1`, with 10.1%; and `Cn1ccnc1SCC(=O)c1ccc([N+](=O)[O-])cc1`, with -21.2%; and `Cc1c(C(=O)N2CCCC2)sc(NC(=O)c2ccco2)c1C#N`, with 48.7% (active). Then `Cc1nc2cc(-c3ccccc3)[nH]n2c(=O)c1C`, with -59.1%.

With `Cn1c(=O)c(C(=O)CN2CCc3ccccc32)c(N)n(Cc2ccccc2)c1=O`, the inhibition is -8.9%. As for `CCOC(=O)c1cnn(-c2ccccc2)c1-n1cccc1C(=O)C(=O)Nc1ccccc1`, the figure is -28.7%. As for `OCCN1CCN(c2ncnc3sc(-c4ccccc4)cc23)CC1`, the figure is -0.1%; as for `Cc1ccc(C(=O)NC(C(=O)Nc2ccccc2)c2ccccc2)cc1` (stereo unspecified), -3.5%. Then `CC1=NNC(=O)/C1=C\c1cn(-c2ccccc2)nc1-c1ccc(Cl)cc1`, with -47.4%; and `CC(=O)c1cccc(NC(=O)c2ccc(C(=O)Nc3cccc(C(C)=O)c3)nc2)c1`, with -11.1%. For the compound `Cc1ccc2[nH]c3c(c2c1)CCCC3NCCO` (stereo unspecified), the inhibition is -12.6%. Then `CCOc1cccc(/C=N/Nc2nc(N3CCCC3)nc(N3CCCC3)n2)c1O`, with 33.4% (active); and `O=C1CCc2cc(S(=O)(=O)N3CCN(c4cccc(C(F)(F)F)c4)CC3)ccc2N1`, with -6.5%. As for `CSc1cccc(NC(=O)C(=O)NCc2ccccc2)c1`, the figure is -4.7%. Then `CC(C)(C)NC(=O)CN(C(=O)C1CSC(=O)C1)c1ccc2c(c1)OCCO2` (stereo unspecified), with -20.5%; and `Cc1cc(/C=c2/sc3nc4ccccc4n3c2=O)c(C)n1-c1ccccn1`, with 74.4% (active).

For `Cc1ccccc1NC(=O)Cc1nc(COC(=O)c2cc(Cl)ccc2O)cs1`, the inhibition is -19.6%. Regarding `CCN1C(=O)CSc2ccc(C(=O)NCc3ccco3)cc21`, the inhibition is -21.5%. Then `Cc1ccc(NC(=O)C(=O)NCc2ccccn2)cc1`, with -47.6%; and `COc1ccc(OCC(=O)NNC(=S)NC(=O)c2ccc(Br)o2)cc1`, with -38.4%; and `Cc1ccccc1-n1c(SCc2csc(Nc3ccccc3)n2)nnc1-c1cccnc1`, with -18.5%.

Turning to `CC(C)(C)SCCNS(=O)(=O)c1ccc2ccccc2c1`, the inhibition is 7.5%.

Regarding `O=C(CCl)N1c2ccccc2CCc2ccccc21`, the inhibition is 94.7% (active). As for `Cc1cc(C)nc(NS(=O)(=O)c2ccc(NC(=O)c3ccc4c(c3)OCCO4)cc2)n1`, the figure is -42.8%; as for `Cc1cccc(Cn2c(C)nc3c(N)c(C)c(C)cc32)c1`, -13.6%; as for `CC1=CC(C)(C)N(C(=O)CN2C(=O)c3ccccc3C2=O)c2ccccc21`, -18.1%. Then `COc1ccc(-c2ccc(C(C)=O)cc2)cc1[C@H]1[C@H]2C=CC[C@@H](C)[C@@H]2C(=O)N1Cc1ccccc1`, with -4.4%; and `CCOc1ccc(C(=O)C(CN2CCOCC2)c2ccccc2)cc1` (stereo unspecified), with -28.1%; and `COc1ccc2c(c1OC)C(=O)OC2`, with 33.6% (active). Then `CCOC(=O)NC(C(Cl)(Cl)Cl)S(=O)(=O)c1ccccc1` (stereo unspecified), with 5%; and `O=C(COC(=O)CCSc1ccccc1)Nc1ccc(F)cc1Cl`, with -14%; and `Cc1ccc(C(=O)NS(=O)(=O)c2ccccc2)cc1`, with -46.6%. Consider `O=C(O)c1cc(=O)n(Cc2ccccc2)c(=O)[nH]1`, for which the inhibition is -11.6%. As for `CCOC(=O)C1CCCN(C(=O)CCCn2nnnc2CN2CCOCC2)C1` (stereo unspecified), the figure is 45% (active). As to `CC(C)NC(=O)CN1C(=O)C(=O)c2ccccc21`, the inhibition was 15.8%. As for `N#Cc1cc(C(=O)c2ccccc2O)cn(-c2nccs2)c1=O`, the figure is -9.7%; as for `O=C1/C(=C\c2cc(Br)cc(Br)c2O)SC(=S)N1Cc1ccccc1`, 73.3% (active); as for `Cc1cc(C)cc(NC2=C(N)C(=O)c3ccccc3C2=O)c1`, -4.5%. As for `COC(=O)c1c(C)oc(C)c1S(=O)(=O)NCc1ccc(OC)cc1`, the figure is -3.5%; as for `Cc1c(CNCc2cccs2)c(C(=O)O)c(C)n1Cc1ccccc1`, 8.7%; as for `Cc1cc(-c2ccc(/C=N/n3cnnc3)o2)ccc1Cl`, 67.4% (active). Then `Cc1c(C)n(-c2ccccc2)c2ncnc(NCCN(C)C)c12`, with 1.2%.

`O=c1oc2ccccc2cc1-c1cn2ccccc2n1`: the inhibition was 64.7% (active). Then `Cc1ccc(NC(=O)c2ccoc2C)cc1C`, with 112% (active); and `CN(c1cccc(Cl)c1)S(=O)(=O)c1cccc(C(=O)Nc2nc3ccccc3[nH]2)c1`, with 53%; and `Cc1c(C#N)c(NC(=O)CCl)n(Cc2ccc(F)cc2)c1C`, with 94.1% (active). Then `CN(C)CCC1Sc2ccccc2Oc2ccccc21` (stereo unspecified), with -13.4%; and `O=C(O)c1cccnc1SCC(=O)C12CC3CC(CC(C3)C1)C2`, with -9.5%; and `COC(=O)N/N=C/c1cc(Cl)cc(Cl)c1OCc1ccccc1F`, with -1.4%.

With `CCOC(=O)/C(=C\c1cccc(O)c1)c1nc2sc(C)c(C)c2c(=O)[nH]1`, the inhibition is 105% (active). As for `COc1ccc(NC(=O)CCNS(=O)(=O)c2cccc3nsnc23)cc1`, the figure is -14.3%.

On to `Cc1ccc2oc(-c3ccc(NC(=O)c4cccnc4)cc3)nc2c1`, for which the inhibition was -27.5%. Then `Cc1ccc(C(C)C)c(OC/C(O)=C(\C#N)c2nc3ccccc3[nH]2)c1`, with 36.3% (active); and `CCN(CC)c1ccc(/C=N/Nc2nc3ccccc3[nH]2)c(O)c1`, with 11.9%.

As to `CC(/C=C/c1ccccc1)=N\NC(=O)c1ccc(Br)cc1`, the inhibition was 43.7%. Then `O=C(NNC(=S)Nc1ccccc1C(F)(F)F)C1CC1`, with -0.9%; and `CN(c1ccc2nc3ccccc3c(=O)n2n1)C1CCCCC1`, with 92.5% (active). Then `COc1ccc(C(=O)N/N=C/C(Br)=C/c2ccccc2)cc1`, with 26.8%. Then `Cc1ccc(C(=O)NS(=O)(=O)c2ccc(C)cc2)cc1`, with -2.7%; and `O=C(NC1=NCCS1)C1COc2ccccc2O1` (stereo unspecified), with 82.7% (active); and `COc1ccc2[nH]c(=O)c(CNc3ccccc3C)cc2c1`, with -10.6%. `CC(C)(C)c1nnc(N/N=C/c2ccc(Br)cc2)n(N)c1=O`: the inhibition was -33.2%.

Turning to `C=CCN1C(=O)N/C(=C/c2ccc(C)o2)C1=O`, the inhibition is -35.1%. As for `C=CCc1cc(Cl)ccc1OCCNCCOC`, the figure is 43.2% (active); as for `O=C(Cc1ccccc1F)Nc1nc(-c2cccnc2)cs1`, -9.2%; as for `COc1ccccc1NS(=O)(=O)c1cc(NC(=O)c2cc3ccccc3oc2=O)ccc1C`, 42.3%. Then `COc1cccc(C(=O)NCCCNC(=O)c2ccco2)c1`, with 9.1%. Take `O=C(c1ccccc1)N1CCCCC(S(=O)(=O)c2ccccc2)C1=O` (stereo unspecified): the inhibition is 19.8%.

Regarding `CS(=O)(=O)c1ccc(Cl)c(NC(=O)Cc2c(Cl)cccc2Cl)c1`, the inhibition is 19.7%. As for `COc1ccc(C(=O)/C=C/c2cccc(OCc3ccccc3)c2)cc1CSCC(=O)O`, the figure is 11.8%; as for `Cc1nc(CN(C)C(=O)c2cc(COc3c(F)cccc3F)on2)cs1`, -40.5%. Then `Oc1ccc2oc3c(c2c1/C=N/n1cnnc1)CCCC3`, with 59.5% (active); and `O=C(NCc1ccccc1)c1ccco1`, with -12.3%; and `CN(C(=O)COC(=O)c1cc(S(=O)(=O)N2CCCCC2)ccc1N1CCOCC1)C1CCS(=O)(=O)C1` (stereo unspecified), with -0.1%.

In the case of `CC[n+]1c(/C=C2\C=C(C)CC(C)(C)C2)sc2ccccc21`, the inhibition was 20.8%. Then `CCOc1cccc(/C=N/NC(=S)Nc2ccccc2[N+](=O)[O-])c1O`, with 34.3%. As for `Cc1ccc(NCc2ccncc2)c(Br)c1`, the figure is 63.7% (active); as for `COc1cc2cc(Br)cc(Br)c2nc1C`, 37.7%; as for `O=C(CCNS(=O)(=O)c1ccccc1)N1CCOCC1`, -19.5%. Take `O=C(O)C1Nc2c(cccc2C(F)(F)F)C2C=CCC12` (stereo unspecified): the inhibition is -8.8%. In the case of `CCCN(CCC)c1ncnc2c1cnn2-c1ccc(OC)cc1`, the inhibition is -46.4%.

For `CN(Cc1ccccc1)C(=O)c1ccccc1NC(=O)c1ccccc1`, the inhibition was -20.6%.

As for `CC(=O)Nc1ccc(OC(=O)c2cc3cc(Br)ccc3oc2=O)cc1`, the inhibition was 7.6%.

Turning to `COCc1cc(N2CCOCC2)nc(SCc2ccc(Cl)cc2)n1`, the inhibition was 52.1% (active). As for `Cc1ccc(/C=[N+](/[O-])C2SC(=S)N(C)C2(C)C)cc1` (stereo unspecified), the figure is -10.5%.
